# The OligoGym collection
# Target: PPIA
# Assay: pooled miR-30 sensor sort-seq; sequence = guide strand
# Settings: shRNA
# Further: reference of the scale not given here.
row,Sequence,sensor-assay potency score (higher = more potent)
1,TCTTCTTGCTGGTCTTGCCATT,-1.28
2,TTAGGATGAAGTTCTCATCTTC,0.589
3,TACAGAAGGAATGATCTGGTGG,0.317

# Target: PPIF
# Assay: as above
# Settings: shRNA
row,Sequence,sensor-assay potency score (higher = more potent)
1,TATTTTCTTCACGACGTCCATG,-0.975
2,TTTCACTTCTAGTCAATCTTGT,0.721
3,TTCAGCTCCAGCACCACGCGGC,-0.501
4,TAGCCATGGACAGGACACCTGG,-1.46
5,TTAAACAGGTATTAGAGTCCTT,-0.0918
6,TGTGATGACAATCTTCTTGGAT,0.322
7,TGACCGAACACAACATGCTTGC,-0.464
8,TAGGAAGACAATATTAAACAGG,-0.559
9,TAAACAGGTATTAGAGTCCTTT,-0.324
10,TTCTATTTTCTTCACGACGTCC,-0.712
11,TTCACTTCTAGTCAATCTTGTT,-0.0767
12,TCTGTGATGACAATCTTCTTGG,0.0684
